Test results taken from the supplement of paper PMC7411640.
Where a name gives a salt, the structure may show the parent alone.

Test system: MDA-MB-468
Assay: phospho-S6 immunofluorescence (DAPI-normalised), per-plate z-score; higher = higher phospho-S6 signal (less pathway suppression)
Conditions: 24 h
Procedure: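 GPCR-targeted compound library (MedChemExpress HY-L006) tested on MDA-MB-468 PTEN-null TNBC cells in 384-well plates at 0.1, 1 or 10 uM, combined with vehicle, GDC0941 450 nM or lapatinib 1 uM, for 24 h. Phospho-S6 (S240/244) immunofluorescence normalised to DAPI and expressed as a per-plate z-score; values are the mean of biological triplicates.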

Structure (SMILES)	phospho-S6 immunofluorescence (z-score) (co-treatment: GDC0941 450 nM)	phospho-S6 immunofluorescence (z-score) (co-treatment: lapatinib 1 uM)	phospho-S6 immunofluorescence (z-score) (co-treatment: vehicle)
Oc1ccc2c3c1O[C@H]1c4[nH]c5ccccc5c4C[C@@]4(O)[C@@H](C2)N(CC2CC2)CC[C@]314 [Naltrindole (hydrochloride)] (compound 10 µM)	-1.12	-5.41	-1.21
CNCC(O)c1ccc(O)cc1 (centres undefined) [Synephrine (hydrochloride)] (compound 10 µM)	1.02	0.35	0.24
CN1C[C@H](C(=O)N[C@]2(C)O[C@@]3(O)[C@@H]4CCCN4C(=O)[C@H](Cc4ccccc4)N3C2=O)C[C@@H]2c3cccc4[nH]cc(c34)C[C@H]21 [Dihydroergotamine (mesylate)] (compound 10 µM)	1.05	0	0.86
CC(C)C[C@H]1C(=O)N2CCC[C@H]2[C@]2(O)O[C@](NC(=O)[C@@H]3C=C4c5cccc6[nH]c(Br)c(c56)C[C@H]4N(C)C3)(C(C)C)C(=O)N12 [Bromocriptine (mesylate)] (compound 10 µM)	-3.83	-3.57	-1.61
O=C1Nc2ccccc2C2(CCN(CCc3ccc(C(F)(F)F)cc3)CC2)O1 (compound 10 µM)	-3.3	-4.41	-4.38
COc1ccc2c(c1OC)CN1CCc3cc4c(cc3C1C2)OCO4 (centres undefined) [Tetrahydroberberine] (compound 10 µM)	-0.04	-1.09	-0.52
COc1cc2c3c(c1OC)-c1ccccc1C[C@H]3N(C)CC2 [Nuciferine] (compound 10 µM)	0.21	-0.74	0
Cc1cccc(C)c1NC1=NCCCS1 [Xylazine (hydrochloride)] (compound 10 µM)	0.73	0.79	0.89
O=C1CC[C@@]2(O)[C@H]3Cc4ccc(O)c5c4[C@@]2(CCN3CC2CC2)[C@H]1O5 [Naltrexone (Hydrochloride)] (compound 10 µM)	0.88	0.25	1.41
C[N+]1(C)CCCC(OC(=O)C(O)(c2ccccc2)c2ccccc2)C1 (centres undefined) [Mepenzolate (Bromide)] (compound 10 µM)	-0.25	-0.12	-0.02
CN1CCC(C(=O)c2cccc(NC(=O)c3c(F)cc(F)cc3F)n2)CC1 [Lasmiditan (hydrochloride)] (compound 10 µM)	-2.08	-3.95	-0.09
C[N+]1(C)[C@@H]2C[C@@H](OC(=O)[C@H](CO)c3ccccc3)C[C@H]1[C@@H]1O[C@@H]12 [Methscopolamine (bromide)] (compound 10 µM)	0.05	0.43	0.6
NCC(O)c1ccc(O)cc1 (centres undefined) [Octopamine (hydrochloride)] (compound 10 µM)	0.26	0.86	1.09
